ELG1 genotoxic: qHTS screen for small molecules that induce genotoxicity in human embryonic kidney (HEK293T) cells expressing luciferase-tagged ELG1; HEK293T ELG1-luciferase reporter, luminescence, 16 h; Potency, µM (doses to about 46 µM), for the others: top-dose activity change, positive = activation, hits mostly activators; 1.3% of 330,000 active; AID 504466, 2011; also: % of control where 0% means no effect; nearly all actives have a fitted effect of over 60% in size
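Luminescence read-out: rising ELG1-luciferase signal, reflecting elevated ELG1 protein under genetic stress, flags genotoxic compounds. Cells were treated for 16 hr at 37 °C before ONE-Glo detection.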
NPC1 promoter act: qHTS Assay for NPC1 Promoter Activators. Huh7 NPC1 promoter luciferase reporter, 24 h. Potency, µM (top dose mostly 9.22 µM), without a hit: top-dose activation, usual class: activators. 2.4% of 320,000 active. AID 485313, 2010; also: % of control where 0% means no effect; nearly all actives have a fitted effect of over 60% in size
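Stable NPC1-promoter luciferase Huh7 line; cpd (DMSO) 24 h, 37 °C, 5% CO2; Amplite luciferase reagent 10 min RT; luminescence readout. qHTS format.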
Rab9 promoter act: qHTS Assay for Rab9 Promoter Activators. Huh7 Rab9 promoter-luciferase reporter, luminescence, 24 h. Potency, µM (series often up to 9.22 µM), for the others: at the highest dose activation, negative = inhibition, most hits filed as activators. 2.8% of 320,000 active. AID 485297, 2010; also: % of control where 0% means no effect; nearly all actives have a fitted effect of over 60% in size
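Quantitative HTS format; Huh7 Rab9-luciferase reporter cells (1500/well) receive compound 2 h post-plating, incubate 24 h at 37 °C, then get luciferase reagent for 10 min before luminescence reading.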
FLuc counter: qHTS profiling assay for firefly luciferase inhibitor/activator using purifed enzyme and Km concentrations of substrates (counterscreen for miR-21 project); purified FLuc, Km substrates, luminescence inhibition; 6.9% of 360,000 active; Potency, µM (doses to about 57.5 µM), for inactives: at the highest dose activity change, negative = inhibition, usual class: inhibitors; Luciferin 4-monooxygenase (Photinus pyralis), P08659;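 also: plate controls were vehicle for no effect and reference inhibitor for full effect; nearly all actives have a fitted effect of over 55% in size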
Target sequence (P08659 whole entry, looked up): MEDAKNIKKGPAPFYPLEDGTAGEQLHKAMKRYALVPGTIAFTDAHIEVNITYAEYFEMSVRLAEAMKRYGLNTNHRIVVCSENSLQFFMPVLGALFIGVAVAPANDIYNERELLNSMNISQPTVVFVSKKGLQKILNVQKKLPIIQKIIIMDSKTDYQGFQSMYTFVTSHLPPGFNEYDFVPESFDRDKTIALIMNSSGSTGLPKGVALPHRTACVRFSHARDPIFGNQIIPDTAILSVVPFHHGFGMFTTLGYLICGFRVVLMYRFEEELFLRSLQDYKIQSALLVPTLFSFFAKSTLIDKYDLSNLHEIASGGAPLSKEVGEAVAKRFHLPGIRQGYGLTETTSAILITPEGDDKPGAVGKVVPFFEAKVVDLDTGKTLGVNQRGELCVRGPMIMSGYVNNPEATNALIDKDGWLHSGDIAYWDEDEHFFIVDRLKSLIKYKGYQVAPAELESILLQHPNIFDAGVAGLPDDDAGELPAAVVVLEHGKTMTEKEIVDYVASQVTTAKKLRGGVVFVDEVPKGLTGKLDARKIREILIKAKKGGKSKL
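Purified P. pyralis luciferase (10nM final) with 10uM D-luciferin and 10uM ATP (Km levels) in 50mM Tris acetate pH 7.5, 10mM Mg acetate, 0.01% Tween-20, 0.05% BSA; qHTS 6-point titration, ~60 µM downward; luminescence read.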
SMN2 splice enh: qHTS Assay for Enhancers of SMN2 Splice Variant Expression; AID 1458, 2008; Potency, µM (series often up to 46.1 µM), for the others: at the top dose activity change, positive = activation, usual class: activators; 2.8% of 210,000 active; HEK293 SMN2-luciferase splicing reporter, luminescence, 30-36 h; also: % of control where 0% means no effect; nearly all actives have a fitted effect of over 55% in size
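qHTS luciferase splicing reporter: luminescence rises when SMN2 exon 7 is included in transfected HEK293 cells. Compound exposure lasted 30-36 h at 37C, with 4.5 mM final sodium butyrate as control, followed by a ONE-Glo read.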
KinaseGlo FLuc: Counterscreen for Luciferase (Kinase-Glo TM) Inhibition | Luciferin 4-monooxygenase (Photuris pensylvanica), Q27757 | Kinase-Glo luciferase, ATP luminescence, 8 min | Potency, µM (titrated, usually from 38.3 µM), inactives show top-dose activity change, negative = inhibition, usual class: inhibitors | 0.28% of 200,000 active | AID 1379, 2008; also: % is scaled to controls: 0 for no effect and ±100 for the full control effect; nearly all actives have a fitted effect of over 60% in size
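Luminescence was the read-out, taken after 8-minute incubation at ambient temperature. Luciferase turned over luciferin with 10 uM ATP in imidazole pH 7.2 buffer containing KCl, MgCl2, Tween 20 and BSA.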
* = called active by the depositor; u = inconclusive; x = no result shown; [ ] = dose if it differs, or a comment. Compounds with a hit are over-represented: about 7.3% of the library has one in this group of screens. Calls follow the shape of the dose curve; as a rule, active = well fitted curve in the direction sought with a large enough effect; inconclusive = small, poorly fitted or top-dose-only effect, or another doubt; inactive = no such curve, though single readings can be large; an effect the other way counts as inactive or inconclusive. Potency is read from the fitted curve at half-maximal effect.

SMILES	ELG1 genotoxic	NPC1 promoter act	Rab9 promoter act	FLuc counter	SMN2 splice enh	KinaseGlo FLuc
CC(C)c1ccc(CNc2ncccn2)cc1	u	u	u	13µM*	x	x
Cc1cc(C)cc(NC(=S)Nc2cccc3ccccc23)c1	u	2.5µM*	2.5µM*	21µM*	x	x
COc1ccc2c(=O)c(OC)c(-c3ccccc3)oc2c1	x	x	x	x	-20%	-2%
CN(C)c1ccc(C(C#N)c2ccc(Cl)cc2)nn1 (stereo unspecified)	-1%	12%	0%	1%	-13%	1%
COC(=O)c1ccccc1NC(=O)Cn1c(=O)oc2ccc(Cl)cc21	0%	-4%	1%	5%	-14%	0%
Cc1ccc(Cl)c2c(N=Nc3ccccc3)c(O)[nH]c12	u	u	u	1.2µM*	x	x
CC(C)(C)c1ccc(-c2nc3cc(NC(=O)c4cccc(Br)c4)ccc3o2)cc1	x	x	x	2%	-9%	x
Cc1nc(C#N)c(N/N=C/c2cccc(Cl)c2)o1	u	u	u	4.8µM*	11µM*	-7%
Cc1ccc(Cn2nc(C)c(NC(=O)c3nn(C)cc3Cl)c2C)cc1	-3%	-5%	-2%	-6%	-9%	0%
CCn1c(C)nc2cc(C(=O)NNC(=S)Nc3ccccc3)ccc21	10µM*	0.45µM*	0.79µM*	12µM*	9%	1%
COCC(C)NC(=O)CCc1nnc(C2(c3ccc(Cl)cc3)CCC2)o1 (stereo unspecified)	u	22%	u	24µM*	x	x
CC(=O)Nc1cccc(C(=O)/C=C/c2ccc(C)cc2)c1	9%	0%	-6%	4.8µM*	-4%	-1%
COc1ccc(/C=N/Nc2nc(-c3ccc(C)cc3)c(NC(C)=O)s2)cc1	7%	10%	-2%	5.4µM*	x	x
O=C(CCN1C(=O)/C(=C\c2ccccc2F)SC1=S)Nc1ccc(C(=O)O)c(O)c1	3%	-4%	1%	5.4µM*	x	x
O=C(NCCCN1CCOCC1)c1cc(-c2ccccc2)on1	18µM*	14%	27%	-3%	-18%	4%
Cc1n[nH]c(=O)c2c(NC(=O)COC(=O)/C=C/c3cccc(C(F)(F)F)c3)oc(C)c12	-1%	-1%	0%	1%	x	x
Cc1cccnc1NC(=O)Nc1cccs1	17%	14%	11%	12µM*	13%	-4%
CCC1C(=O)NCCN1C(=O)c1ccccc1OC1CCN(S(C)(=O)=O)CC1 (stereo unspecified)	2%	3%	17%	-2%	-13%	2%
COC(=O)CC1(c2ccc(OC)cc2)C(=O)c2ccccc2C1=O	-1%	-3%	1%	0%	x	x
O=C1c2ccccc2C(=O)N1CC(O)COc1ccccc1Cl (stereo unspecified)	5%	18%	u	11µM*	x	x
Cc1ccc(Cl)c(N/C=C/C(=O)c2ccccc2)c1	9.2µM*	u	u	1.1µM*	x	x
COCc1c(C(=O)NC2CCCCCC2)oc2ccccc12	1%	-1%	7%	-7%	13%	1%
COc1ccc(C2=Nc3cccc4cccc(c34)N2)cc1	0%	5%	-26%	5.4µM*	4%	-4%
CC(C)c1ccc(OCC(=O)NC2=NCCS2)cc1	27%	u	16%	7.6µM*	x	-10%
COCCNC(=S)Nc1ccc(Cl)c(Cl)c1	-2%	2%	-1%	-2%	u	1%
SMILES	ELG1 genotoxic	NPC1 promoter act	Rab9 promoter act	FLuc counter	SMN2 splice enh	KinaseGlo FLuc
O=C(N/N=C\c1ccncc1)c1ccc(Br)s1	9%	-4%	5%	15µM*	x	x
CC(C)CC(NC(=O)C1CCC(C)CC1)C(=O)NCCN1CCOCC1 (stereo unspecified)	1%	0%	0%	1%	x	x
CCCCNC(=S)Nc1cc(S(=O)(=O)N2CCCCC2)ccc1C	-5%	2%	-4%	5%	x	x
O=C(COc1ccccc1[N+](=O)[O-])Nc1cccnc1	u	29%	u	u	x	x
COc1ccc(OC)c(Nc2ncnc3sc(-c4ccccc4)cc23)c1	-1%	2%	-6%	u	11%	1%
N#C/C(=C/c1ccc(N2CCOCC2)o1)c1ccc(Br)cc1	7%	u	u	8.5µM*	u	-6%
Cc1nccn1CCCN1C(=O)CNC1=S	2%	-2%	0%	-2%	-3%	-5%
Cc1ccc(NC(=O)CN2C(=O)S/C(=C\c3ccc(-c4cccc(C(=O)O)c4C)o3)C2=O)cc1C	0%	0%	-4%	u	18%	-1%
CCCC(=O)Nc1cccc(-c2nc3ncccc3o2)c1	x	x	x	6%	3.5µM*	x
O=C(c1cc(-c2cccs2)nc2ccccc12)N1CCN(CCO)CC1	-4%	-1%	-7%	u	x	x
Cc1ccc(NC(=O)c2cc3c(s2)CCCC3)cc1	u	3.2µM*	1.4µM*	5.4µM*	13µM*	3%
CCS(=O)(=O)N1CCN(c2cnn(-c3ccccc3)c(=O)c2Cl)CC1	3%	11%	-8%	-1%	11%	-7%
COc1cc(/C=N/N2CCOCC2)ccc1OCc1ccc(Cl)cc1	u	-3%	17%	11µM*	11µM*	5%
COc1cc(-c2noc(-c3cccc(Cl)c3)n2)cc(OC)c1OC	-6%	2%	6%	-5%	-12%	-1%
COC(=O)c1c(NC(=O)CSc2nc(-c3ccco3)cc(C(F)(F)F)n2)sc2c1CCCC2	-3%	-4%	-2%	4%[2.3 µM]	22%	1%
COc1ccsc1NC(=O)OCc1ccc(Cl)cc1	u	29%	28%	u	x	x
CCOC(=O)c1ccc(NC(=O)c2ccccc2)cc1	u	2.8µM*	2.8µM*	-3%[2.3 µM]	10µM*	-5%
COc1ccc(/C=N/Nc2nc(N3CCCC3)nc(N3CCCC3)n2)c(OC)c1OC	-3%	-2%	3%	-4%	-3%	-1%
CCCNC(=O)c1ccc(COc2ccc(C)cc2)o1	1%	2%	-2%	-11%	x	x
CC(C)NCC[C@@H](O)c1cc2ccccc2o1	x	x	x	x	-10%[9.22 µM]	-4%[7.66 µM]
O=C(NNC(=O)c1cc2ccccc2o1)c1ccc(F)cc1	11%	0%	1%	17µM*	x	x
COc1ccc(-c2cc(C(=O)Nc3ccccc3SC)no2)cc1	5%	5%	25%	-1%	7%	12%

Assay outcomes deposited in PubChem BioAssay by National Center for Advancing Translational Sciences (NCATS).
